Source: PubChem BioAssay (National Center for Advancing Translational Sciences (NCATS))
Rows were chosen to be rich in hits. Some 16% of all compounds tested hit in one or more screens of this group.
miR-21 act: qHTS Assay for Modulators of miRNAs and/orActivators of miR-21; HeLa miR-21 FLuc reporter, luciferase, 48 h; Potency, µM (titrated, usually from 38.3 µM), for inactives: top-dose activity change, positive = activation, usual class: activators; 340,000 tested, under 10 active; AID 2288, 2010;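 further: % of control where 0% means no effect; miR-21 action dims this reporter so a rising signal means less miR-21 action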
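HeLa cells stably expressing CMV-driven firefly luciferase with a downstream miR-21 binding sequence, endogenously expressing miR-21, were treated with titrations (up to about 40uM final) for 48 hours at 37 degree Celsius. Luciferase luminescence was read after lysis.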
TDP1 cell noCPT: qHTS for Inhibitors of human tyrosyl-DNA phosphodiesterase 1 (TDP1): qHTS in cells in absence of CPT; actives 15% (n = 420,000); Potency, µM (top dose mostly 46.2 µM), inactives show at the highest dose activity change, negative = growth inhibition, hits mostly inhibitors; DT40 Tdp1-/- hTDP1 cells, no CPT, ATP luminescence, 48 h; further: potency means the concentration at half of the fitted maximal effect; on the % scale 0 is the no-effect control and ±100 the full control effect; nearly all actives have a fitted effect of over 55% in size
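Stably hTDP1-transfected Tdp1-null chicken DT40 cells were treated with library compounds minus camptothecin and grown for at least 48 hr at 37 °C, after which cellular ATP was quantified by luminescence.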
TDP1 cell CPT: qHTS for Inhibitors of human tyrosyl-DNA phosphodiesterase 1 (TDP1): qHTS in cells in presence of CPT; Potency, µM (series often up to 46.2 µM), for inactives: top-dose activity change, negative = growth inhibition, hits mostly inhibitors; chicken DT40 Tdp1-/-;hTDP1 cells + 20 nM CPT, ATP luminescence, 48 h; actives 12% (n = 420,000); further: potency means the concentration at half of the fitted maximal effect; on the % scale 0 is the no-effect control and ±100 the full control effect; nearly all actives have a fitted effect of over 55% in size
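Cell growth measured by CellTiter-Glo luminescence after a minimum 48 h, 37 C compound exposure with 20 nM CPT in Tdp1-knockout DT40 cells stably expressing hTDP1, seeded 400/well; qHTS titration format.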
TDP1 block: qHTS Assay for Inhibitors of Tyrosyl-DNA Phosphodiesterase (TDP1) | Potency, µM (series often up to 130 µM), for the others: top-dose activity change, negative = inhibition, hits mostly inhibitors | AID 485290, 2010 | actives 0.28% (n = 350,000) | recombinant TDP1, AlphaScreen DNA substrate cleavage; further: potency means the concentration at half of the fitted maximal effect; on the % scale 0 is the no-effect control and ±100 the full control effect; nearly all actives have a fitted effect of over 40% in size
Target sequence (Q9NUW8 whole entry, looked up): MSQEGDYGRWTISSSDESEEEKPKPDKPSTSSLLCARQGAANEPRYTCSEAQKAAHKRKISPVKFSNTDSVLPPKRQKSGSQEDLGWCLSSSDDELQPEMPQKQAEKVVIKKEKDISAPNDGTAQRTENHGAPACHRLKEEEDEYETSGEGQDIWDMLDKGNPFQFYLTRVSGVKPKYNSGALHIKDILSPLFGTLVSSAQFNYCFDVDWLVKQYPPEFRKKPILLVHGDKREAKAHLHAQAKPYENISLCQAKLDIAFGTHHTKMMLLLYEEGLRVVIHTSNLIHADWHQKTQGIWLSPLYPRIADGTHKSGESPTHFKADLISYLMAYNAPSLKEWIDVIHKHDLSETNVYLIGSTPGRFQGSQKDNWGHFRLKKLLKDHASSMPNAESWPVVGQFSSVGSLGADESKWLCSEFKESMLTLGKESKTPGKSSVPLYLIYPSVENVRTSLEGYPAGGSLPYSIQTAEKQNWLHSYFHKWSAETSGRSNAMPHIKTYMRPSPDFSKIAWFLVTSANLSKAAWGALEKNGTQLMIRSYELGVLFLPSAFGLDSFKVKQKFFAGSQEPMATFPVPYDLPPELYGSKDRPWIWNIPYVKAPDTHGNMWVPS
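E. coli-derived human Tdp1, 1 nM final. Cpd preinc 15 min RT; substrate 15 nM final, 5 min RT; AS bead mix 10 ug/ml final, 10 min RT. Signal loss = tyrosine-FITC cleavage. No-enzyme wells = max signal.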
uPA generation: qHTS for Inhibitors of Cell Surface uPA Generation. AID 540303, 2011. Potency, µM (series often up to 38.3 µM), without a hit: at the top dose activity change, negative = inhibition, actives largely listed as inhibitors. cell surface uPA generation assay, qHTS. actives 0.31% (n = 330,000); active means well fitted inhibition curve with a large enough effect; inconclusive means small, poorly fitted or top-dose-only effect; inactive means no such curve, though single readings can be large or run the other way; tested in mouse RAW 264.7 cells; further: potency means the concentration at half of the fitted maximal effect; on the % scale 0 is the no-effect control and ±100 the full control effect; nearly all actives have a fitted effect of over 55% in size
* marks the source's active call; other numbers are inactive results; ? = inconclusive; · = no result given; ! = a repeat was not active; [ ] = another dose, or the depositor's remark. Unless noted, the call rests on the fitted dose curve; in most records, active means well fitted curve in the direction sought with a large enough effect; inconclusive means small, poorly fitted or top-dose-only effect, or another doubt; inactive means no such curve, though single readings can be large; an effect the other way counts as inactive or inconclusive.

SMILES | miR-21 act | TDP1 cell noCPT | TDP1 cell CPT | TDP1 block | uPA generation
Nc1cc(N)nc(SCCOc2ccccc2)n1 | -68% | -28% | ? | -2% | -6%
COC(=O)c1cc(=O)n(CCc2ccccc2)c(=Nc2ccc(F)cc2)s1 | 10% | ? | ? | 10% | ?
COc1cc2ccccc2cc1C(=O)NC(=S)Nc1ccc(C(=O)O)cc1 | -10% | -4% | -13% | 50µM* | -1%
Cc1cccc(-c2cnc(C(O)c3ccc(-c4ccccc4)cc3)[nH]2)c1 (stereo not drawn) | · | 23µM* | 23µM* | · | ·
Cn1cnc([N+](=O)[O-])c1S(=O)(=O)Nc1ccccc1 | · | 15µM* | 16µM* | · | -14%
Cc1cccnc1C(NC(=O)C1CCN(Cc2ccc(Cl)cc2)CC1)c1ccc(F)cc1 (stereo not drawn) | · | 21µM* | 26µM* | · | ·
COC(=O)c1ccc(C)c(NC(=O)Cc2coc3cc(OC)ccc23)c1 | -5% | ? | -14% | 0% | 7%
O=C(O)C(=O)Nc1nc(-c2ccc3c(c2)OCCO3)cs1 | -39% | -4% | -4% | -2% | -8%
CCCCOc1ccc(C(=O)NCC(=O)NC2CCC(C)CC2)cc1 (stereo not drawn) | · | -13% | 3% | -3% | 5%
CC(C)CN1CCC(=O)N([C@H](CSc2ccccc2)Cc2ccccc2)CC1 | 10% | 16µM* | 18µM* | · | -20%
COc1cc(CNCCNC(=O)c2nonc2N)ccc1OCc1ccc(Cl)cc1 | -7% | 21µM* | ? | -2% | -10%
C=CCNC(=O)CN(CCc1ccccc1)S(=O)(=O)c1ccccc1 | -2% | 5% | -1% | · | 0%
O=C(Nc1ccc(N2CCN(C(=O)c3ccco3)CC2)cc1)c1ccccc1 | -35% | -6% | 3% | 1% | 3%
Cc1ccc(CNC(=O)c2ccc(Cn3c(=O)c4ccccc4n(CC(=O)Nc4ccc(C)cc4C)c3=O)cc2)cc1 | -2% | ? | 16µM* | 0% | ·
Cc1ccc(-c2nc3cc(Br)cnc3nc2-c2ccc(C)cc2)cc1 | -2% | ? | 15µM* | 4% | -4%
Cc1ccc(NC(=O)C2CCCN(c3ncnc4onc(-c5ccc(F)cc5)c34)C2)c(Cl)c1 (stereo not drawn) | -3% | ? | ? | 3% | ·
N#C/C(=N\Nc1ccc(Cl)c(Cl)c1)C(=O)C1CC1 | -26% | 6.5µM* | 21µM* | · | -10%
CC(C)CC1C(=O)N(Cc2cn(CCC3OCCCO3)nn2)CCS(=O)(=O)N1Cc1ccc(-c2ccc(Cl)c(Cl)c2)cc1 (stereo not drawn) | · | 16µM* | 15µM* | · | ·
N=c1sccn1CC(=O)NCCc1ccc(Cl)cc1 | 0% | -10% | 1% | 2% | -1%
COc1ccc(N(C)C(=O)CCC(=O)Nc2ccc3nc(N4CCOCC4)cc(C)c3c2)c(OC)c1 | -10% | 16µM* | ? | -7% | ·
CCN(CC)S(=O)(=O)c1ccc(NC(=O)CN(c2cccc(C)c2)S(C)(=O)=O)cc1 | -5% | ? | ? | 2% | -8%
O=C(CCCn1c(=O)[nH]c2cc(Cl)ccc2c1=O)NCCCN1CCCC1 | -1% | -11% | -24% | 1% | 6%
CC(C)C[C@H](NC(=O)c1[nH]cnc1C(=O)N[C@@H](Cc1ccccc1)C(=O)OCc1ccccc1)C(=O)OCc1ccccc1 | 5% | ? | ? | · | 3%
COc1ccccc1C(=O)NCC(=O)OCCCOC(=O)CNC(=O)c1ccccc1OC | -2% | -7% | 8% | 1% | 7%
CCOc1ccc(OCC)c(NC(=O)CN(C)S(=O)(=O)c2ccc3nc(C)sc3c2)c1 | 0% | ? | ? | 8% | 2%
SMILES | miR-21 act | TDP1 cell noCPT | TDP1 cell CPT | TDP1 block | uPA generation
CCN(C(=O)C1CCN(c2nc(-c3ccc(OC)cc3)no2)CC1)c1ccc(OC)cc1 | 22% | 16µM* | ? | · | ?
CCOC(=O)N1CCN(c2ccc(S(=O)(=O)N3CCC(C)CC3)cc2[N+](=O)[O-])CC1 | · | 13µM* | 21µM* | 2%[56.1 µM] | -16%
CCOC(=O)C1=C(O)C(=O)NC(c2ccccc2)=C(OC2CCCCC2)C1 | -19% | 23µM* | ? | 4% | 3%
Cc1ncc(N=Nc2ccc(F)cc2)c(-c2ccc(Cl)cc2)n1 | -10% | 2% | 9% | 3% | 2%
O=C(CCCCC(=O)NN=Cc1ccccc1O)NN=Cc1ccccc1O | · | 5.8µM* | 5.8µM* | · | -6%
N#C/C(=C/c1ccc(-c2ccccc2[N+](=O)[O-])o1)C(N)=O | -3% | 4% | 0% | -7% | 16%
CC1(C)CC(=O)C=C(NNC(=O)c2ccccc2)C1 | -18% | -13% | -1% | 0% | 3%
CC(C)Cn1c(N)c(C(=O)COC(=O)c2cc(C(F)(F)F)nc3c(C(F)(F)F)cccc23)c(=O)n(C)c1=O | -4% | · | · | 0% | ·
CCOc1cc(CNCCc2ccc(S(N)(=O)=O)cc2)ccc1OCC(=O)NC(C)(C)C | 13% | ? | ? | 2% | 0%
CCc1ccc(NC(=O)CSc2nc3n[nH]c(C)c3c(=N)n2-c2ccc(C)cc2)cc1 | 11% | 3.7µM* | 6.5µM* | 6% | ·
CCN(CC)C(=O)c1cccc(-c2csc(C(C)(O)c3ccncc3)n2)c1 (stereo not drawn) | · | 21µM* | 18µM* | · | ·
CN(C)S(=O)(=O)Oc1ccc(C(=O)Nc2cccc(C(F)(F)F)c2)cc1 | 25% | 15µM* | 23µM* | 6% | ?
COCCCNC(=O)CSc1nc2cc(OC)c(OC)cc2c2nc(-c3ccccc3)nn12 | 2% | -7% | 0% | 2% | ·
C[C@H](NC(=O)[C@@H]1CCCN1C(=O)[C@@H]1CCCN1C(=O)c1cccc(Cl)c1)c1ccccc1 | · | -27% | ? | · | ·
O=C(Nc1ccncc1)c1cc(-c2ccccc2)nc2ccccc12 | · | 21µM* | ? | · | ·
O=C(c1ccc([N+](=O)[O-])cc1)N(Cc1ccccc1)Cc1ccccc1 | · | ? | -6% | · | -2%
CCCCN1CCC(CCC(=O)c2cc(Cl)c(N)cc2OC)CC1 | · | 27µM*! | ? | 7% | ·
COc1ccccc1/C=C/CN1CCN(Cc2ccc(F)cc2)C(CCO)C1 (stereo not drawn) | -3% | 18µM* | ? | 1% | -3%
CN1c2ccccc2C(C)(C)C12CC(c1ccc(S(=O)(=O)N3CCCCC3)cc1)=NO2 (stereo not drawn) | 13% | 21µM* | ? | -3% | 8%
Cc1nn(CC(=O)N(C)C2(C#N)CCCCC2)c(C)c1[N+](=O)[O-] | · | 5% | 3% | 1% | -5%
COc1ccc(NC(=O)N2CCOCC2)cc1OC | -5% | 3% | 6% | 1% | 2%
CCN1C(=O)[C@H]2[C@H]3CN=C(SCc4ccc(Cl)cc4)N3[C@@](Cc3ccccc3)(C(=O)OC)[C@H]2C1=O | · | 12µM* | ? | -6%[56.1 µM] | -10%
